We go through 24 compounds from PubChem BioAssay (NCATS).

Inconclusive results are not listed. Unmarked numbers belong to inactive results. Active and inactive are the calls of the source. Calls follow the shape of the dose curve; as a rule, active = well fitted inhibition curve with a large enough effect; inconclusive = small, poorly fitted or top-dose-only effect; inactive = no such curve, though single readings can be large or run the other way.
% is scaled to controls: 0 for no effect and ±100 for the full control effect; potency is read from the fitted curve at half-maximal effect.

This assay concerns Zika virus NS2B-NS3 protease (unlinked complex). Kind of assay: Primary screen GU Rhodamine qHTS for Zika virus inhibitors: Unlinked NS2B-NS3 protease assay (AID 1347159). Also: nearly all actives have a fitted effect of over 60% in size. The conditions noted are these: Recombinant ZIKV NS2B-NS3 protease, Rhodamine110 substrate fluorescence; series mostly up to 107 µM; activity change, negative = inhibition: at the top concentration. The method, boiled down: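 Percent inhibition derives from the 15-min fluorescence change (ex 480, em 540 nm), normalized to no-enzyme and no-inhibitor wells. Reactions contained 25 nM NS2B-NS3 complex and 1.5 microM substrate in 10 mM Tris-HCl pH 8.0.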
On the technique in general: In qHTS, concentration-response curves come from the screen itself.
With `NC(=O)c1cccc2cn(-c3ccc([C@@H]4CCCNC4)cc3)nc12`, the “activity change, negative = inhibition” value was 5.75%.
The same measure, in the same setting: with `COc1ccc(F)c(F)c1C(=O)c1cnc(NC2CCN(S(C)(=O)=O)CC2)nc1N` the figure was 72.7%; with `OCCCNc1cc(-c2ccnc(Nc3cccc(Cl)c3)n2)ccn1`, 30.9%.
Turning to `Cc1c(C)n(Cc2ccc(-c3ccccc3C(=O)O)cc2)c2ccc(C(=O)N[C@@H](C)c3ccc([N+](=O)[O-])cc3)cc12`, the Potency was 2.82 µM (active).
Regarding `O=C(Nc1ncc(-c2cc(C(F)F)nn2-c2c(Cl)cccc2Cl)s1)C1CC1`, the “activity change, negative = inhibition” value was -6.51%.
On the same count and under the same terms, with `CC[C@@H]1C(=O)N(C)c2cnc(Nc3ccc(C(=O)NC4CCC(N5CCN(CC6CC6)CC5)CC4)cc3OC)nc2N1C(C)C` (some centres undefined) the figure was 19.3%; with `CNC(=O)c1c(F)cccc1Nc1nc(Nc2cc3c(cc2OC)CCN3C(=O)CN(C)C)nc2[nH]ccc12`, 69.2%; with `COc1cc2c(Oc3ccc(NC(=O)C4(C(=O)Nc5ccc(F)cc5)CC4)cc3F)ccnc2cc1OCCCN1CCOCC1`, 123%.
`C[C@@H](Oc1cc(-c2cnn(C3CCNCC3)c2)cnc1N)c1c(Cl)ccc(F)c1Cl`: the Potency result is “inactive”.
On to `Cc1cc(Nc2cc(N3CCN(C)CC3)nc(Sc3ccc(NC(=O)C4CC4)cc3)n2)n[nH]1`, for which the “activity change, negative = inhibition” value was 81.4%.
Still for that read-out and setting: with `Cc1nc(N)ncc1-c1nc(N2CCOCC2)c2sc(C(C)(C)O)cc2n1` the figure was 8.58%; with `CC(C)(C)c1cc(NC(=O)Nc2ccc(-c3cn4c(n3)sc3cc(OCCN5CCOCC5)ccc34)cc2)no1`, -2.9%.
Same read-out and setting: with `NCC(=O)Nc1ccc(-n2nc(C(F)(F)F)cc2-c2ccc3c(ccc4ccccc43)c2)cc1` the figure was 241%.
Still for that read-out and setting: with `CC(C)c1cc(-c2n[nH]c(=O)n2-c2ccc3c(ccn3C)c2)c(O)cc1O` the figure was -8.36%.
Turning to `Nc1ncnc2c1c(-c1cnc3[nH]ccc3c1)nn2C1CCCC1`, the “activity change, negative = inhibition” value was 14.5%.
The same measure, in the same setting: with `CN(C)Cc1c(C(=O)NCCOc2ccc(C(=O)NO)cc2)oc2ccccc12` the figure was 43.7%.
The same measure, in the same setting: with `COc1ccc(-n2nc(C(N)=O)c3c2C(=O)N(c2ccc(N4CCCCC4=O)cc2)CC3)cc1` the figure was -7.55%; with `CCc1c2c(nc3ccc(O)cc13)-c1cc3c(c(=O)n1C2)COC(=O)[C@]3(O)CC`, 0.22%; with `Cc1nc(Nc2n[nH]c3c2CN(C(=O)N[C@H](CN(C)C)c2ccccc2)C3(C)C)c2sccc2n1`, -30.3%.
`CN(C)CC(C)(C)CNc1nn2c(-c3ccccc3)nnc2cc1C1CCC1`: the “activity change, negative = inhibition” value is -12.1%.
As to `COc1cccc(-c2ccc(NC(=O)C3=C(C(=O)O)CCC3)c(F)c2)c1`, the Potency was 17.8 µM (active).
On to `CC(C)(O)c1cc2nc(-c3cnc(N)nc3)nc(N3CCOCC3)c2s1`, for which the “activity change, negative = inhibition” value is -7.54%.
With `COc1cccc2c(NCc3ccccc3)nc(-n3c(N)nc4ccccc43)nc12`, the Potency was 50.1 µM (active).
Regarding `C=CC(=O)Nc1cccc(Oc2nc(Nc3ccc(N4CCN(C)CC4)cc3)ncc2Cl)c1`, the “activity change, negative = inhibition” value was 53.1%.
